MCF10A rereplic: inducers of DNA re-replication in MCF 10A breast cells. MCF 10A DNA re-replication, Hoechst nuclear intensity, 48 h. Potency, µM (series often up to 46.1 µM), most hits filed as activators. 350,000 tested, 2.9% active; further: nearly all actives have a fitted effect of over 50% in size
PINK1 expr mod: changes PINK1 expression; PINK1 immunofluorescence, high-content cytometry, 24 h; Potency, µM (series often up to 76.6 µM), hits mostly activators; 410,000 tested, 0.2% active; AID 624263; active means well fitted activation curve with a large enough effect; inconclusive means small, poorly fitted or top-dose-only effect; cell line not stated here; further: nearly all actives have a fitted effect of over 65% in size
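PINK1 protein level read as immunofluorescence by microplate cytometer in a fixed, stained stable cell line after 24 h exposure to five compound concentrations, with CCCP as control.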
SW480 rereplic: inducers of DNA re-replication in SW480 colon cancer cells; 340,000 tested, 1.8% active; AID 624297; Potency, µM (highest dose often 46.1 µM), most hits filed as activators; SW480 DNA re-replication, Hoechst DNA content imaging, 48 h; further: nearly all actives have a fitted effect of over 55% in size
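Cells (250 per well) received 23 nL compound or DMSO by pin tool and were kept 48 hr at 37 C, 5% CO2. Nuclei were then stained with Hoechst for 40 min and scanned for DNA content.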
12-LOX inh: blocks human arachidonate 12S-lipoxygenase; P18054; purified 12hLO, xylenol orange hydroperoxide absorbance; Potency, µM (titrated, usually from 108 µM), actives largely listed as inhibitors; 580,000 tested, 1.1% active; AID 1671190
Target sequence (P18054 whole entry, looked up): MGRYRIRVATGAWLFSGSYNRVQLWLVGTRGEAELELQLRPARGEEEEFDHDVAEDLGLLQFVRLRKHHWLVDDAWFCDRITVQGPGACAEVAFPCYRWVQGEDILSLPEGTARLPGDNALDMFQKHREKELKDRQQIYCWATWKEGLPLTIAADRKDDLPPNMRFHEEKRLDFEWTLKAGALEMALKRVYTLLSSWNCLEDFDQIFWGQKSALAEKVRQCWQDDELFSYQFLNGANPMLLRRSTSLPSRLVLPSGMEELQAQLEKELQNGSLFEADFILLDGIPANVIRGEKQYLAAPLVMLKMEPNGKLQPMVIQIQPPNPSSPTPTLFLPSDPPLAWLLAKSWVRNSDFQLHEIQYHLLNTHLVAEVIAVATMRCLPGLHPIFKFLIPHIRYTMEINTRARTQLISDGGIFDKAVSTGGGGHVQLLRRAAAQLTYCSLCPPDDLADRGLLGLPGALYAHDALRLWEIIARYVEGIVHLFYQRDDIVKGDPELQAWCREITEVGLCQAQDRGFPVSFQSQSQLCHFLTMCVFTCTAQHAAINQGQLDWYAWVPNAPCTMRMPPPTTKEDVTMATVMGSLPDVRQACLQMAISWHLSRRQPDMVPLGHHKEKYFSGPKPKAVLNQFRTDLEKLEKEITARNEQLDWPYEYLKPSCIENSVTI
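Purified human 12hLO at 150 nM in 25 mM Hepes, 0.01% Triton X-100, pH 7.0, preincubated 15 min at room temperature with compound. Reaction started with 40 uM arachidonic acid, 30 min at room temperature. Hydroperoxide measured by Fe-xylenol orange, 573/405 nm absorbance ratio.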
KB-V1 MDR tox: KB-V1 MDR subline cytotoxicity | KB-V1 MDR cells viability, CellTiter-Glo, 72 h | Potency, µM (doses to about 46.1 µM), hits mostly cytotoxic | 400,000 tested, 3.4% active | AID 1347076; further: nearly all actives have a fitted effect of over 60% in size
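Cytotoxicity toward P-gp-expressing KB-V1 cells was determined as loss of CellTiter-Glo luminescence after 72 h at 37 degrees C. Compounds were tested in quantitative HTS format across a concentration range, with curves fitted to normalized data.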
KB-3-1 tox: kills parental KB-3-1 adenocarcinoma cells | KB-3-1 viability, CellTiter-Glo ATP luminescence, 72 h | Potency, µM (series often up to 46.1 µM), hits mostly cytotoxic | 400,000 tested, 1.4% active | AID 1347075; further: nearly all actives have a fitted effect of over 60% in size
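72 h, 37 °C compound treatment of KB-3-1 parental cells; CellTiter-Glo added, 10 min, luminescence read. Data corrected against DMSO-only plates and normalized before curve fitting.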
A number is an active result; n = inactive; u = inconclusive; x = no result shown; [ ] = remark or other dose. Compounds with a hit are over-represented: about 5.8% of the library has one in this group of screens. Unless noted, the call rests on the fitted dose curve; in most records, active means well fitted curve in the direction sought with a large enough effect; inconclusive means small, poorly fitted or top-dose-only effect, or another doubt; inactive means no such curve, though single readings can be large; an effect the other way counts as inactive or inconclusive.

SMILES	MCF10A rereplic	PINK1 expr mod	SW480 rereplic	12-LOX inh	KB-V1 MDR tox	KB-3-1 tox
Fc1ccc(Br)cc1C1C=C(c2ccc(Br)s2)Nc2ncnn21 (stereo unspecified)	u	n	0.581µM	x	u	u
COc1ccccc1NC(=S)N(Cc1ccco1)Cc1cc2cc(C)cc(C)c2[nH]c1=O	13µM	n	20.6µM	u	2.91µM	6.51µM
O=C(/C=C/c1ccccc1)CC(O)(c1ccccc1)C(F)(F)F (stereo unspecified)	n	x	u	n	23µM	n
O=C(NC1CCCN(c2cc(-c3ccc(F)cc3)[nH]n2)C1)c1nccc2ccccc12 (stereo unspecified)	x	x	x	n	x	x
O=C(NC(=S)NCc1ccc(-c2nc3ccccc3s2)cc1)c1ccco1	u	n	x	11.2µM	u	n
N#CC1=C(N)Oc2cc(N)ccc2C1c1cc(Br)cs1 (stereo unspecified)	u	n	16µM	n	u	8.2µM
Cc1cc(C)cc(OCC(=O)Nc2sc3c(c2C(=O)N2CCOCC2)CCCC3)c1	x	x	x	n	x	x
COc1ccc(-c2nc(CSCC(=O)NCC(OC)OC)c(C)o2)cc1OC	x	x	x	n	x	x
COc1ccccc1NS(=O)(=O)c1ccc(NN=C2CCCC2)c([N+](=O)[O-])c1	n	n	n	n	2.9µM	n
NC(=S)N/N=C/c1ccccc1OC(=O)/C=C/c1ccccc1	n	n	u	5.6µM	n	n
COc1ccc(NS(=O)(=O)CC23CCC(CC2=O)C3(C)C)cc1 (stereo unspecified)	n	n	n	n	u	n
Fc1ccccc1NC(=S)NCCc1ccc(Cl)cc1	n	n	n	40µM	n	n
COc1ccccc1C(=O)N1CCC2(CC1)NC(=O)N(c1cccc(F)c1)N2	x	x	x	2.51µM	x	x
Nc1nccc(-c2nn(-c3ccc(Cl)cc3)ccc2=O)n1	n	n	n	n	n	n
COC(=O)C1=C(N)OC2=C(C(=O)CCC2)C1c1ccc(Cl)cc1Cl (stereo unspecified)	x	x	x	n	x	x
CCn1ncc(NC(=O)Cn2ncc3cc(-c4ccc(N(C)C)cc4)ccc32)n1	x	x	x	n	x	x
COc1cc(C(=S)N2CCCCC2)ccc1O	n	x	u	n	n	n
COc1ccc(-c2cc(C(=O)N3CCC3)c3ccccc3n2)cc1OC	n	n	n	n	u	u
Cc1ccsc1/C=C/C1=Cc2c(sc(N)c2C#N)C(C)(C)C1	x	x	x	18µM	x	x
COC(=O)C1=C(C)NC(=O)/C1=C\c1cc(C)n(-c2cc(C)cc(C)c2)c1C	u	n	n	40µM	u	u
O=C(NC1CC1)[C@@H]1CN(Cc2ccc(OC(F)(F)F)cc2)C[C@H]1CO	x	x	x	n	x	x
O=C(NCC1CCCN(Cc2cccc(C(F)(F)F)c2)C1)c1ccc(F)cc1 (stereo unspecified)	n	n	u	n	n	n
COCCNC(=O)c1ccc2c(c1)N(C)C(CC(=O)N1CCCOCC1)CO2 (stereo unspecified)	x	x	x	n	x	x
COc1ccc(CNC(=O)c2cccc(C)c2[N+](=O)[O-])cc1	n	n	n	n	23.1µM	n
COc1ccc2oc(C(=O)N3CCC(C(=O)Nc4ccc5c(c4)OCO5)CC3)c(C)c2c1	x	x	x	n	x	x
SMILES	MCF10A rereplic	PINK1 expr mod	SW480 rereplic	12-LOX inh	KB-V1 MDR tox	KB-3-1 tox
CC(C)N(C(=O)COc1ncnc2ccccc12)c1ccccc1	x	x	x	n	x	x
COc1ccc(C(=O)Nc2ccc(-c3noc([C@@H]4CCCN4Cc4cnc5ccccc5c4)n3)cn2)cc1	x	x	x	n	x	x
O=C(Nc1nc2ccc(S(=O)(=O)N3CCCC3)cc2s1)C1CCCCC1	10µM	n	7.3µM	n	3.7µM	2.6µM
O=C(/C=C/c1ccc(F)cc1)NC(=S)NNC(=O)c1cnccn1	n	n	n	n	u	5.8µM
COc1ccc2[nH]c3c(c2c1)CCN1C(=O)N([C@@H](C)C(=O)NCCc2ccc(F)cc2)C(=O)[C@]31C	u	n	u	n	u	12µM
Cc1ccc(NNC(=O)c2ccno2)cc1C	n	n	n	n	n	16µM
Brc1ccc(-c2nnc(-c3ccccc3)c(N3CCSCC3)n2)cc1	n	n	n	n	u	n
O=C(c1cc(-c2cccnc2)nc2ccccc12)N1CCN(S(=O)(=O)c2ccc(Cl)s2)CC1	n	n	n	n	9.2µM	n
CCCCCCCCSc1nnc(CSc2nc3nc(C)cc(C)n3n2)o1	u	n	n	n	2.6µM	u
S=C(NNC(=S)Nc1ccccc1)Nc1ccccc1	n	u	n	u	n	n
CCCNC(=O)c1c(O)c2cccc3c2n(c1=O)CCC3	n	n	n	u	n	n
COc1ccccc1OCc1ccc(C(=O)Nc2ccccc2)cc1	n	n	n	n	n	n
COc1cccc(-c2nc(-c3cc4cccc(C)c4nc3OC)no2)c1	x	x	x	n	x	x
Cc1ccc(S(=O)(=O)Nc2ccc3c(c2)nc2n3CCN(Cc3ccccc3)C2)cc1	n	n	n	n	16µM	n
COc1ccc(-c2cc3ccc(O)cc3oc2=O)cc1OC	u	n	10µM	n	n	n
Cc1nn(-c2cc(N3CCCCC3)ccc2N)c(=O)c2ccccc12	n	n	n	n	n	n
COc1cccc(C2c3cc4c(cc3OC(N3CCCC3)C2C)OCO4)c1O (stereo unspecified)	u	n	u	u	8.2µM	21µM
CC(Cl)C(=O)Nc1ccccc1C(N)=O (stereo unspecified)	x	x	x	n	x	x
CCc1ccc(N/C(SCc2cccc(F)c2)=C(/C#N)C(=O)NCc2ccco2)cc1	n	n	u	n	u	n
CCN(C(=O)C(C)N1C(=O)/C(=C/c2ccco2)SC1=S)C1CCS(=O)(=O)C1 (stereo unspecified)	n	n	4.1µM	n	n	u
CCN(CC)S(=O)(=O)NCc1ccnc(OCc2ccccc2)c1	x	x	x	n	x	x
COc1ccc(-c2cnn3c2NC(=O)CC3C(=O)Nc2ccc(F)c(Cl)c2)cc1OC (stereo unspecified)	x	x	x	n	x	x

Source: PubChem BioAssay (National Center for Advancing Translational Sciences (NCATS))
